SMILES strings stand for the structures.

For seven molecules, inhibition results are on record in ChEMBL document CHEMBL1961873, “Compounds: GSK PKIS; Assays: Nanosyn kinase panel” (2012).

Assay [1] deals with T1, Muscle, skeletal receptor tyrosine-protein kinase (Homo sapiens) (UniProt O15146).
T1 sequence (whole entry): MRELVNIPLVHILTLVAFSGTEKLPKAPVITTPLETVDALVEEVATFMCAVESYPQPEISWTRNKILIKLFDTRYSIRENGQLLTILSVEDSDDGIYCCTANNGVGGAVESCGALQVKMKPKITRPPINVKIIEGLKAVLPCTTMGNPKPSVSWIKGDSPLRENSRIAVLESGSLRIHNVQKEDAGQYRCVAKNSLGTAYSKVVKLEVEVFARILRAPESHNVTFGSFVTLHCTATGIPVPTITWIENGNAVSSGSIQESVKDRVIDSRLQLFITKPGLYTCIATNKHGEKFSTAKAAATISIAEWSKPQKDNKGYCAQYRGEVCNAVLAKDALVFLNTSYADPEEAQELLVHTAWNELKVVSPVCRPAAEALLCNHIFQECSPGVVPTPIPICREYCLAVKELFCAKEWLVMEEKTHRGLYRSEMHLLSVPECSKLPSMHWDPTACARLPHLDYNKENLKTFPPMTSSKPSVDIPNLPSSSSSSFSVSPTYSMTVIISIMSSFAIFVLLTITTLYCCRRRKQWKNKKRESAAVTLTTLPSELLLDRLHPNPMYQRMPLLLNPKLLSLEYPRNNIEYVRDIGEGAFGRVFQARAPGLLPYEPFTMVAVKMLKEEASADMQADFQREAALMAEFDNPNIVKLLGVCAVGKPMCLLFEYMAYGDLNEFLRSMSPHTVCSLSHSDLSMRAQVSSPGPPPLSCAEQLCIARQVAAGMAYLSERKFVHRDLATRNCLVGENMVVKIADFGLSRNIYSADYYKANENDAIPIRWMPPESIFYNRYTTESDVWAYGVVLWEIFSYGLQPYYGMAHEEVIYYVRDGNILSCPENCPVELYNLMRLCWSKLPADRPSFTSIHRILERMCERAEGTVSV
The note with it: at 1 µM.

For assay [2], the target named is Platelet-derived growth factor receptor alpha (Homo sapiens) (UniProt P16234). As to conditions: at 0.1 µM.
Assay [3] shares this target. The note with it: at 1 µM.
For assay [4], the system named is Platelet-derived growth factor receptor alpha (Homo sapiens), P16234 [D842V]. As to conditions: at 0.1 µM.
Assay [5] has the same test system. As to conditions: at 1 µM.
The subject of assay [6] is Platelet-derived growth factor receptor alpha (Homo sapiens), P16234 [T674I]. As to conditions: at 0.1 µM.
Assay [7] shares this test system. As to conditions: at 1 µM.
Assay [8] deals with Platelet-derived growth factor receptor alpha (Homo sapiens), P16234 [V561D]. As to conditions: at 0.1 µM.
For assay [9] the test system is unchanged. As to conditions: at 1 µM.
Assay [10] has as its target Platelet-derived growth factor receptor beta (Homo sapiens) (UniProt P09619). The note with it: at 0.1 µM.
Assay [11] shares this target. The note with it: at 1 µM.
Assay [12] deals with Tyrosine-protein kinase FRK (Homo sapiens) (UniProt P42685). The note with it: at 0.1 µM.
Sequence of Tyrosine-protein kinase FRK (Homo sapiens) (P42685 whole entry): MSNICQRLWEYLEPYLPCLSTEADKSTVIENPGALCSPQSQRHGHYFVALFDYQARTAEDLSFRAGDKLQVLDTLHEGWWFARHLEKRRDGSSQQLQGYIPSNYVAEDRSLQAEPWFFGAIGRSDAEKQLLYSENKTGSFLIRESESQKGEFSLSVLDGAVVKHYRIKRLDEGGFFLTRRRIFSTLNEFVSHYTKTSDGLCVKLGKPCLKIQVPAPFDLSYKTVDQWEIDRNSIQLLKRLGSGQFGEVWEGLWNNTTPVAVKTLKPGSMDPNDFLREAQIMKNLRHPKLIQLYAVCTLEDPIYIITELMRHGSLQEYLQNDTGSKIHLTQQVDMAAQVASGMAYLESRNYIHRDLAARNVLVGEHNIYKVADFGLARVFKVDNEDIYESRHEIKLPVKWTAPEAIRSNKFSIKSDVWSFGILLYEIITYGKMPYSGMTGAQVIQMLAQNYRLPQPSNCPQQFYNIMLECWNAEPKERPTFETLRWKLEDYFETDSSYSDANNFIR
Assay [13] shares this target. As to conditions: at 1 µM.
The target of assay [14] is Protein-tyrosine kinase 2-beta (Homo sapiens) (UniProt Q14289). The note with it: at 0.1 µM.
Sequence of Protein-tyrosine kinase 2-beta (Homo sapiens) (Q14289 whole entry, looked up): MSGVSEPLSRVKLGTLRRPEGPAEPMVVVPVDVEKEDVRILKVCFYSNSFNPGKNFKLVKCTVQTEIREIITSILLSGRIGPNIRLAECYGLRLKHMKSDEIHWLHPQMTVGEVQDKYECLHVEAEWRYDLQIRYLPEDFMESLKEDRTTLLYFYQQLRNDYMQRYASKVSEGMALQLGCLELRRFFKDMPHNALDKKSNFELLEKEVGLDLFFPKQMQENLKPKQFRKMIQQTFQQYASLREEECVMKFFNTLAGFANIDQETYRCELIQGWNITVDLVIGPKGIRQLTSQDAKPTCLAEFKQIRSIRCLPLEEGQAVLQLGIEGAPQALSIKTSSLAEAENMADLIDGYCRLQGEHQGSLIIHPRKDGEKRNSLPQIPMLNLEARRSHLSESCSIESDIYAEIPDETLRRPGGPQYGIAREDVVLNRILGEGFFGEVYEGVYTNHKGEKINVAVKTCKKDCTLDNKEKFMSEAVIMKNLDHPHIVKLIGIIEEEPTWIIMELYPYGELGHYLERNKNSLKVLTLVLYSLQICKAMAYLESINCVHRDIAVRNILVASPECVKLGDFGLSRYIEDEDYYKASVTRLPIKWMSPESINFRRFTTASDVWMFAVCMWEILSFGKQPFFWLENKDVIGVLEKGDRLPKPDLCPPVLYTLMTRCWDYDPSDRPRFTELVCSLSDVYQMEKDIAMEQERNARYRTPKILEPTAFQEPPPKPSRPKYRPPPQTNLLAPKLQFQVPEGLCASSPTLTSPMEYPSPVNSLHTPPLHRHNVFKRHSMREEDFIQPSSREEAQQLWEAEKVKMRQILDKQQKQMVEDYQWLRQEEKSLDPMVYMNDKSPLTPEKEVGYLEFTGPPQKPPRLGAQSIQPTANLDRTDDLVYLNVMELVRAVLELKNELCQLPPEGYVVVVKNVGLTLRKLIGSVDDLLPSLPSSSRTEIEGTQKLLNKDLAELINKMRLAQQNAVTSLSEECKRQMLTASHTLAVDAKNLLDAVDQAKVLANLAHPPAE
Assay [15] has the same target. The note with it: at 1 µM.
Assay [16] addresses Proto-oncogene tyrosine-protein kinase receptor Ret (Homo sapiens) (UniProt P07949). As to conditions: at 0.1 µM.
The target is the same in assay [17]. The note with it: at 1 µM.
The test system of assay [18] is Proto-oncogene tyrosine-protein kinase receptor Ret (Homo sapiens), P07949 [V804L]. The note with it: at 0.1 µM.
Sequence of Proto-oncogene tyrosine-protein kinase receptor Ret (Homo sapiens), P07949 [V804L] (P07949 whole entry V804L): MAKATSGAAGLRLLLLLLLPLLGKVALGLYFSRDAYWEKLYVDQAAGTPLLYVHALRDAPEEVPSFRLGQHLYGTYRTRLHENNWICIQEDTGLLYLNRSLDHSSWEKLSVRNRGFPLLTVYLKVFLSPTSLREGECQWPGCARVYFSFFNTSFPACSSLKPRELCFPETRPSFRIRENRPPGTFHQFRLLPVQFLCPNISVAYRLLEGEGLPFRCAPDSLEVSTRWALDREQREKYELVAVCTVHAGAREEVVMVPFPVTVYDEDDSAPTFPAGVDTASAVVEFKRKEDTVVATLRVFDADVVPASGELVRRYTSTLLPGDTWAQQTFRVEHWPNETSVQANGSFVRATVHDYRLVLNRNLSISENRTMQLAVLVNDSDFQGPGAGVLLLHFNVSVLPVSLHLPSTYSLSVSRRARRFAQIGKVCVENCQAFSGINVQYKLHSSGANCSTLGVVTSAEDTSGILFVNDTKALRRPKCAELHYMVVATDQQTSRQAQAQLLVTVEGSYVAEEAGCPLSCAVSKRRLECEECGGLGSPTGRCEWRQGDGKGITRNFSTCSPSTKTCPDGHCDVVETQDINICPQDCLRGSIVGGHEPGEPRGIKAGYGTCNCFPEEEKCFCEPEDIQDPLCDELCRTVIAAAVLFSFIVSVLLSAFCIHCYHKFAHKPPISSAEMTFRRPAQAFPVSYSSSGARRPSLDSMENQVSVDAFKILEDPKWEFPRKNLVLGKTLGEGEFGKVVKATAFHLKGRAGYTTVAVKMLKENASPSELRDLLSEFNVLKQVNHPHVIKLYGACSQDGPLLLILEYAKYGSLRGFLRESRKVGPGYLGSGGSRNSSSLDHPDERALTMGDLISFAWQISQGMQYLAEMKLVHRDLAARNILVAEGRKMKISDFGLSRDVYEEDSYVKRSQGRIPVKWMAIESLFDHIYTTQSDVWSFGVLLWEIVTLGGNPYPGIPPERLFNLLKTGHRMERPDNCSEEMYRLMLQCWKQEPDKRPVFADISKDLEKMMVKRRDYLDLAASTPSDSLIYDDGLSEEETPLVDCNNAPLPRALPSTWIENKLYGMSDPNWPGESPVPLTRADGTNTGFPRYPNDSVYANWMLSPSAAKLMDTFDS
The test system is the same in assay [19]. As to conditions: at 1 µM.
Assay [20] has as its system Proto-oncogene tyrosine-protein kinase receptor Ret (Homo sapiens), P07949 [Y791F]. The note with it: at 0.1 µM.

Sequence of Proto-oncogene tyrosine-protein kinase receptor Ret (Homo sapiens) (P07949 whole entry): as the sequence (P07949 whole entry V804L) above, with L804V counted along it
Sequence of Proto-oncogene tyrosine-protein kinase receptor Ret (Homo sapiens), P07949 [Y791F] (P07949 whole entry Y791F): as the sequence (P07949 whole entry V804L) above, with Y791F, L804V counted along it

Broadly, the inhibition is the drop in the measured response relative to a control, in per cent. Regarding `NC(=O)c1sc(-n2cnc3cc(C(F)(F)F)ccc32)cc1OCc1ccccc1Br`, the inhibition in assay [1] is -0.86%; in assay [2] it was 7.64%; in assay [3], 6.52%; in assay [4] it was 4.16%; in assay [5], 5.38%; in assay [6], 3.44%. Further, the inhibition stood at 2.59% in assay [7]; 3.5% in assay [8]; 4.58% in assay [9]; 3.03% in assay [10]; 5.82% in assay [11]; 0.62% in [12]. Further, the inhibition was -0.62% in [13]; 3.52% in assay [14]; -2.94% in [15]; 5.91% in assay [16]; 2.23% in [17]; 1.83% in assay [18]. The inhibition in [19] turned out to be 11.6%; in assay [20] it was 2.29%.
As to `COc1cccc(COc2cc(-n3cnc4ccccc43)sc2C(N)=O)c1`, the inhibition is -3.86% in [1]; 4.14% in [2]; 14.5% in [3]; 0.88% in assay [4]; 6.81% in assay [5]; 1.86% in assay [6]. Also, the inhibition is -0.65% in assay [7]; 0.87% in assay [8]; 5.54% in assay [9]; 0.6% in assay [10]; 8.32% in assay [11]; 0% in assay [12]. Moreover, the inhibition in assay [13] is 0.01%; in [14] it was -3.42%; in [15], -2.02%; in assay [16], 0.11%; in [17], 7.33%; in assay [18], 0.81%. Also, the inhibition in assay [19] was 0.07%; in assay [20], 0.47%.
In the case of `Nc1nonc1-c1nc2cnccc2n1C1CCCCC1`, the inhibition is 3.94% in assay [1]; 3.7% in [2]; 18.1% in assay [3]; 2.4% in assay [4]; 16.9% in assay [5]; 1.78% in assay [6]. The inhibition in [7] came out at 19.5%; in [8], 2.95%; in [9], 14.4%; in assay [10], 4.64%; in assay [11], 26.4%; in [12], 0.25%. Moreover, the inhibition in [13] was 0.75%; in assay [14], -7.07%; in [15] it was -8.39%; in [16] it was 3.59%; in [17], 9.55%; in assay [18], 5.85%. Besides, the inhibition in assay [19] came to 19.5%; in assay [20] it was 2.08%.
Turning to `COc1cc2c(cc1Nc1nc(Nc3ccsc3C(N)=O)c3cc[nH]c3n1)N(C(=O)CN(C)C)CCC2`, the inhibition in assay [1] worked out at 28.6%; in assay [2] it was 11.4%; in assay [3], 26.1%; in assay [4], 2.44%; in assay [5] it was 3.25%; in assay [6] it was 1.93%. Further, the inhibition in assay [7] worked out at 2.94%; in assay [8], 3.24%; in assay [9] it was 13.9%; in assay [10] it was 10.4%; in [11] it was 33.9%; in assay [12], 1.91%. Besides, the inhibition in [13] was 8.84%; in assay [14] it was 77.8%; in assay [15], 95.6%; in assay [16] it was 11.9%; in [17], 14.2%; in assay [18], 2.29%. Also, the results for the inhibition in assay [19] and in [20] were 13.6% and 1.79%, respectively.
As to `NS(=O)(=O)c1ccc(-c2ccc3c(NC(=O)C4CC4)n[nH]c3c2)cc1`, the inhibition in [1] is 8.82%; in assay [2] it was 5.05%; in assay [3] it was 15.1%; in [4] it was 1.45%; in assay [5], 5.77%; in assay [6], 2.04%. Also, the inhibition was 1.43% in [7]; -0.07% in assay [8]; 8.8% in assay [9]; 6.55% in assay [10]; 5.87% in [11]; 1.62% in assay [12]. Also, the inhibition in [13] turned out to be 1.3%; in assay [14], 6.65%; in assay [15], 5.61%; in assay [16], 3%; in assay [17], 8.48%; in assay [18] it was 2.82%. The inhibition is 4.4% in [19] and 3.34% in assay [20].
Consider `NS(=O)(=O)c1ccc(N/C=C2\C(=O)Nc3ccc4ncsc4c32)cc1`, for which the inhibition in [1] was 51.2%; in assay [2] it was 54.4%; in [3], 86.9%; in assay [4], 55.5%; in [5] it was 91.5%; in [6], 15.1%. Moreover, the inhibition in assay [7] was found to be 60.9%; in assay [8], 48.2%; in [9] it was 90.9%; in assay [10], 56.5%; in [11], 86.8%; in assay [12], 2.34%. The inhibition in assay [13] is 3.93%; in assay [14], 7.28%; in assay [15], 43.6%; in assay [16], 30.4%; in [17], 71.3%; in [18], 47.3%. Moreover, the results for the inhibition in [19] and in [20] were 73.9% and 30.5%, respectively.
For `CCn1c(-c2nonc2N)nc2c(C#CCN)ncc(OCCCN)c21`, the inhibition in assay [1] stood at 12.2%; in [2], 7.42%; in assay [3] it was 11.7%; in assay [4], 0.26%; in [5], 8.54%; in assay [6], 2.16%. The inhibition was 5.96% in [7]; 4.02% in [8]; 3.51% in assay [9]; 9.08% in assay [10]; 25.5% in [11]; -0.39% in [12]. Further, the inhibition in assay [13] was -0.01%; in assay [14], -5.89%; in assay [15] it was 8.44%; in assay [16] it was 3.26%; in assay [17], 4.11%; in assay [18] it was 6.12%. Moreover, the inhibition in assay [19] stood at 9.27%; in [20], 1.83%.
